The list is not random: actives were taken first. Their share in the collection is about 1.5%.
GC-B act – GC-B (human) receptor activation; HEK293-GC-B cells, CNP EC30, cGMP TR-FRET; 0% at EC30 CNP, 100% saturating CNP; activation, % at 10 µM; 370,000 compounds, 0.11% hits;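 active means activation at 10 µM reaching about 35% in either raw or pattern-adjusted values, limit read from the data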
Target sequence (P20594 whole entry, looked up): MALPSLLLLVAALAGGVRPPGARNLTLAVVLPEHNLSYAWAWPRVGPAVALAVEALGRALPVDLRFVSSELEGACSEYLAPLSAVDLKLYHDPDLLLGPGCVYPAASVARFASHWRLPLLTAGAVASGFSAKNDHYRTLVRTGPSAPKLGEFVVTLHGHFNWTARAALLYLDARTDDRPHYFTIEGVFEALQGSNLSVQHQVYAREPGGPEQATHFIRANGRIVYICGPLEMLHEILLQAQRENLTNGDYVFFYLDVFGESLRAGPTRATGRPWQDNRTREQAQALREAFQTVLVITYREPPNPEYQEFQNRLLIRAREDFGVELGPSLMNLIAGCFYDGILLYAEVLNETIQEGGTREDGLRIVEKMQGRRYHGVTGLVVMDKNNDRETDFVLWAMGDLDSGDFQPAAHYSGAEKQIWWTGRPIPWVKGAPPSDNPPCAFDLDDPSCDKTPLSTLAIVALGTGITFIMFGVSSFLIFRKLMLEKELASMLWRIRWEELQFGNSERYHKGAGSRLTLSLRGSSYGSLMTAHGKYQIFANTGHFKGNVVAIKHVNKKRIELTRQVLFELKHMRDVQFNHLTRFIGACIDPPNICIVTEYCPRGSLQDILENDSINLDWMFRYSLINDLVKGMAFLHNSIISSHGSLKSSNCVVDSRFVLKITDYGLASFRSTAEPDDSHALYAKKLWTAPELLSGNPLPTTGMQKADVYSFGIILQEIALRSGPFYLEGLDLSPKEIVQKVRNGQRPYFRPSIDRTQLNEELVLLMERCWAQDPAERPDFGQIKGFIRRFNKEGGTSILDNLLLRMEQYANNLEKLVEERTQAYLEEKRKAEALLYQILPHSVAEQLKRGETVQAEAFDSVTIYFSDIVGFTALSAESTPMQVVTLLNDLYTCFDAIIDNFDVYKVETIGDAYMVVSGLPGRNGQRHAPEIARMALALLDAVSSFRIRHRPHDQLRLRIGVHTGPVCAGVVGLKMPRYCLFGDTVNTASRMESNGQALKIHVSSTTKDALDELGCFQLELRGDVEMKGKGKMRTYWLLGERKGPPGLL
GC-A act – GC-A (human) enzyme activation; HEK293 GC-A cells, cGMP TR-FRET, EC30 ANP; 0% at EC30 ANP, 100% saturating ANP; activation, % at 10 µM; 370,000 compounds, 0.14% hits; AID 1671463; in the data active means activation above about 40%
NadD block – blocks S. aureus nicotinate mononucleotide adenylyltransferase | purified NadD enzyme, colorimetric absorbance read-out | inhibition, % at 20 µM | 360,000 compounds, 0.78% hits | AID 602399; in the data active means inhibition above about 26%
Neddyl block – inhibitors of human cullin neddylation | P61081+Q13564 | TR-FRET cullin neddylation, biochemical | inhibition, % at 25 µM | 360,000 compounds, 0.58% hits | AID 651699; in the data active means inhibition above about 36%
Neddyl conf – cullin neddylation inhibition, confirmation; 1,800 compounds, 13% hits; calls only at 25 µM; TR-FRET cullin neddylation biochemical assay; shares compounds with Neddyl block; in the data active means inhibition above about 40%;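 further: neddylation substrate is the cullin 1 ring ligase complex with SKP2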
* = called active by the depositor.

O=C(O)CCCN1C(=O)/C(=C/c2cn(-c3ccccc3)nc2-c2cccs2)SC1=S was read as GC-B act -8, GC-A act -4, NadD block 34* and Neddyl block -22.
`CCCCN(C)C(=O)CCC(=O)Nc1ccc2nc(N3CCN(C)CC3)cc(C)c2c1` gave GC-B act 2, GC-A act 3, NadD block -7, Neddyl block 45* and Neddyl conf inactive.
`COCCNC(=O)/C(C#N)=C/c1c(N2CCN(c3ccccc3)CC2)nc2c(C)cccn2c1=O` gave GC-B act 0, GC-A act 6, NadD block -3, Neddyl block 58* and Neddyl conf inactive.
For Cc1cc(N2CCN(C)CC2)nc2ccc(NC(=O)CCC(=O)NCCc3ccc(Cl)cc3)cc12 the results were GC-B act 1, GC-A act -1, NadD block -6, Neddyl block 42* and Neddyl conf inactive.
For CCC1Nc2ncnc(N3CCc4ccccc4C3)c2N(Cc2ccc(Br)cc2)C1=O (configuration not stated) the results were NadD block 19 and Neddyl block 12.
For O=S(=O)(Nc1nc2ccccc2nc1Nc1ccc2c(c1)OCO2)c1ccc(F)cc1 the results were GC-B act 2, GC-A act 1, NadD block 4, Neddyl block 38* and Neddyl conf inactive.
CCOC(=O)N[C@H](C(=O)N1CCC[C@H]1C(=O)NC1CCCC1)C1CCCCC1 was read as GC-B act -5 and GC-A act 1.
Screening CN(C)c1nc2sc3c(c2c(=O)n1C)CC(C)(C)OC3 returned GC-B act -16, GC-A act 1, NadD block -7 and Neddyl block -2.
NC(=O)c1c(NC(=O)CSc2nnc(-c3ccco3)n2-c2ccccc2)sc2c1CCC2 was read as GC-B act -2, GC-A act -11, NadD block 10 and Neddyl block 3.
`CC(=O)N1N=C(c2ccc3ccccc3c2)OC1(C)C` gave GC-B act 0, GC-A act 4 and NadD block -5.
Screening N#Cc1ccc2[nH]c(CO)c(-c3ccccc3)c2c1 returned GC-B act 3, GC-A act -5, NadD block -8, Neddyl block 31* and Neddyl conf inactive.
Screening CC(C)CC(=O)Nc1ccc(N2CCN(C(=O)c3cccs3)CC2)cc1 returned GC-B act 0, GC-A act 2, NadD block -1 and Neddyl block 1.
For COc1cccc(CN(C)[C@H]2C[C@H]3c4[nH]c5ccccc5c4CCN3C[C@H]2[C@H](C)O)c1OC the results were GC-B act 5 and GC-A act -2.
COC(=O)C1=C(C)N(C)C(=NCc2ccc(C(F)(F)F)cc2)NC1c1cccc(F)c1 (configuration not stated) was read as GC-B act -3 and GC-A act -1.
O=C1NC[C@H](Cc2ccccc2)N(C[C@@H]2CCCN2C[C@H](Cc2ccccc2)N2C[C@H](Cc3ccccc3)N(CC3CCCCC3)C(=O)C2=O)C1=O was read as GC-B act 9, GC-A act -1, NadD block 22 and Neddyl block -8.
`CCCCOCCCNC(=O)C[C@@H]1C[C@]2(C(=O)OCC)CCC3=C2N(CCC3)C1=O` gave GC-B act 4 and GC-A act 2.
`Cc1cc(-n2ccnc2)n2c(nc3ccccc32)c1C#N` gave GC-B act -6, GC-A act 3, NadD block -5, Neddyl block 43* and Neddyl conf inactive.
`O=c1oc2ccccc2cc1-c1cn2cccnc2n1` gave GC-B act -8, GC-A act 4, NadD block 6, Neddyl block 43* and Neddyl conf active.
`O=C(c1ccncc1)N1CC[C@H]2[C@H](CCCN2Cc2ccccc2)C1` gave GC-B act 2 and GC-A act -2.
Cn1c(=O)c2c(nc(NC3CCCCC3)n2Cc2ccccc2)n(C)c1=O was read as GC-B act 54*, GC-A act 79*, NadD block -7 and Neddyl block 3.
`CN1/C(=C\C(=O)COC(=O)c2ccccc2O)C(C)(C)c2ccccc21` gave GC-B act 2, GC-A act 4, NadD block -3 and Neddyl block 34.
Screening COc1cc(-c2cc(NC(C)=O)c3ncc(-c4ccc(C(C)=O)cc4)n3c2)cc(OC)c1OC returned GC-B act 46*, GC-A act 46*, NadD block 2, Neddyl block 42* and Neddyl conf inactive.
For CC(C)c1nc2oc3c(=O)[nH]cnc3c2c2c1CCC2 the results were GC-B act -1, GC-A act 9, NadD block -1, Neddyl block 41* and Neddyl conf inactive.
Screening CCCn1c(C)cc(/C=C(\C#N)C(=O)OCC(=O)Nc2ccc(OC)c(Cl)c2)c1C returned GC-B act -2, GC-A act -4 and NadD block 5.
Screening COc1ccc(C(C(=O)NC2CCCC2)N(C(=O)c2snc(C(N)=O)c2N)c2ccccc2OC)cc1OC (configuration not stated) returned GC-B act -9, GC-A act -26, NadD block 10 and Neddyl block 42*.
COc1ccc2c(c1)CN1C(=O)N(C3CCCC3)S(=O)(=O)CC21 (configuration not stated) was read as GC-B act 4 and GC-A act 0.
O=[N+]([O-])c1ccc(Cl)c2c1C1C=CCC1C(c1ccccn1)N2 (configuration not stated) was read as GC-B act -5, GC-A act -13, NadD block 41* and Neddyl block -7.
CC(=O)Nc1ccc(S(=O)(=O)Nc2cccc3cccnc23)cc1 was read as GC-B act 4, GC-A act 3, NadD block 0, Neddyl block 43* and Neddyl conf active.
Screening CC(=O)C1=CCN(C)CC1 returned GC-B act -4 and GC-A act 4.
`CCCOc1nccc2c1n(C)c(=O)n2C` gave GC-B act 2 and GC-A act 1.
Screening c1ccc(CNC2CCC23CCC(c2ccccc2)CC3)cc1 (configuration not stated) returned GC-B act -10 and GC-A act -4.
`Cc1cc(N2CCOCC2)n2cc(-c3ccc(F)cc3)nc2n1` gave GC-B act 1, GC-A act 1, NadD block -3, Neddyl block 46* and Neddyl conf inactive.
Screening COc1cc(/C=C/c2cc(C(=O)O)c3ccccc3n2)ccc1OC(F)F returned GC-B act 1, GC-A act 2, NadD block -1 and Neddyl block 40*.

Screening data from PubChem BioAssay.
